Bioassay records deposited in PubChem by Johns Hopkins Ion Channel Center.
A selection: hits, their analogues and other compounds. The true share with any hit is near 1.6%.
KCNQ2 pot: KCNQ2 (rat) channel potentiation | O88943 | CHO-K1 KCNQ2, FluxOR thallium flux fluorescence; stronger effect = higher value | B-score at 10 µM | 0.54% of 310,000 active;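 active means fluorescence ratio B-score at least 3 SD of library B-scores, with initial fluorescence B-score within 3 of them, cut at about 5.3 in these data; same plate scores as AID 2156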;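 further: B-score of peak minus minimum over baseline fluorescence ratio after K+ and Tl+ stimulus; positive B-score means potentiation of KCNQ2 with more thallium influx and brighter signal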
KCNQ2 block: blocks the rat KCNQ2 potassium channel; B-score at 10 µM; AID 2156; CHO-K1 KCNQ2, FluxOR thallium flux, 20 min; stronger effect = lower value; 1.1% of 310,000 active;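 active means fluorescence ratio B-score at most minus 3 library SDs, with starting brightness B-score within 2 library SDs, cut at about -5.5 in these data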
KCNQ2 block conf: rat KCNQ2 channel inhibition, confirmatory screen | shares compounds with KCNQ2 block | KCNQ2-expressing cells, thallium flux; stronger effect = lower value | activity change, negative = inhibition, % at 10 µM | 57% of 1,000 active | AID 493025;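 further: 0% = vehicle wells and values are ratio percent relative to vehicle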
KCNQ1 spec: KCNQ2 inhibitor that also affects human KCNQ1 channel; shares compounds with KCNQ2 block; KCNQ1-expressing cells, FluxOR thallium flux fluorescence; stronger effect = lower value; activity change, negative = inhibition, % at 10 µM; 15% of 1,000 active; AID 493026;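 active means activity change at least 3 SD of negative controls below their mean in both duplicate wells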;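 further: CHO cells stably transfected with KCNQ1 and depolarized by potassium stimulus; peak minus minimum fluorescence over baseline after thallium addition; 0% = vehicle negative control and -100% = blank without thallium stimulus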
CHO parental ctr: KCNQ2 inhibitor counter-screen hit in parental CHO cells; shares compounds with KCNQ2 block; 14% of 1,000 active; thallium flux counter-screen; stronger effect = lower value; activity change, % at 10 µM;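 further: 0% = vehicle negative controls with stimulus buffer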
KCNQ2 patch conf: rat KCNQ2 inhibition confirmed by electrophysiology. calls only at 10 µM. 49% of 550 active. KCNQ2-expressing cells, automated patch clamp current. shares compounds with KCNQ2 block
Numbers without * were called inactive. Unless noted, how the calls were made is not given here.

For CC(C)C(=O)Nc1nc(-c2ccc3c(c2)CCN3C(=O)C2CC2)cs1 the results were KCNQ2 block inactive.
Screening CC1CCCN(CCCCOc2cccc(Br)c2)C1 (configuration not stated) returned KCNQ2 pot 0.49 and KCNQ2 block inactive.
`C=CCC1(CC=C)CCCN1C(=O)c1cc(COc2cccc(C(F)(F)F)c2)on1` gave KCNQ2 pot -9.5, KCNQ2 block -9.5*, KCNQ2 block conf -34%*, KCNQ1 spec -30%*, CHO parental ctr -28%* and KCNQ2 patch conf active.
Screening O=C(NC(=S)Nc1nc2c(s1)CCCC2)c1ccccc1 returned KCNQ2 pot 3.9 and KCNQ2 block inactive.
Cc1cc(Br)ccc1OCCOCCN1CCCC1 was read as KCNQ2 block inactive.
`CCn1cnc2cc(NCc3nc4ccccc4n3Cc3ccccc3)ccc21` gave KCNQ2 pot -8.5, KCNQ2 block -8.5*, KCNQ2 block conf -34%*, KCNQ1 spec inactive, CHO parental ctr inactive and KCNQ2 patch conf active.
Screening Cn1c(CCC(=O)OCC(=O)Nc2ccc(Oc3ccccc3)cc2)nc(=O)c2ccccc21 returned KCNQ2 pot 1.5 and KCNQ2 block inactive.
`COc1ccc(C(OCC(O)CN(C)C2CCCCC2)c2ccc(OC)cc2)cc1` (configuration not stated) gave KCNQ2 block inactive.
For CC(C)(C)NC(=O)CN1CCC(O)(c2ccccc2)CC1 the results were KCNQ2 pot 0.31 and KCNQ2 block inactive.
`Cc1cc(OCC(=O)N(C)C2CCCCC2)cc(C)c1Cl` gave KCNQ2 pot -7.4, KCNQ2 block -7.4*, KCNQ2 block conf -43%*, KCNQ1 spec -46%*, CHO parental ctr -38%* and KCNQ2 patch conf active.
`O=C(O)C(Cc1ccccc1)N1C(=O)c2ccccc2C1=O` (configuration not stated) gave KCNQ2 pot 1.3 and KCNQ2 block inactive.
For Nc1nc2n(n1)C(=O)CC(c1ccccc1[N+](=O)[O-])N2 (configuration not stated) the results were KCNQ2 block inactive.
`COC(=O)C(NC(=O)c1ccccc1)(Nc1nc(C)cs1)C(F)(F)F` (configuration not stated) gave KCNQ2 pot -8.5, KCNQ2 block -8.5*, KCNQ2 block conf inactive, KCNQ1 spec inactive and CHO parental ctr inactive.
`CC(C)N(NC(=O)c1cccc2ccccc12)C(C)C` gave KCNQ2 pot 1.5 and KCNQ2 block inactive.
Screening O=C(N/C(=C/c1ccc(Br)cc1)C(=O)N1CCCC1)c1ccccc1F returned KCNQ2 block inactive.
For C/C(=C\C(=O)c1ccc(Br)cc1)NCc1ccc2c(c1)OCO2 the results were KCNQ2 pot -6.9, KCNQ2 block -6.9*, KCNQ2 block conf -17%*, KCNQ1 spec inactive, CHO parental ctr inactive and KCNQ2 patch conf inactive.
Screening C[C@H]1c2cccc(O)c2C(O)=C2C(=O)[C@]3(O)C(O)=C(C(N)=O)C(=O)[C@@H](N(C)C)[C@@H]3[C@@H](O)[C@@H]21 returned KCNQ2 block inactive.
Screening O=C(O)CC(Cc1ccc(Cl)cc1)C(=O)Nc1ccc([N+](=O)[O-])cc1 (configuration not stated) returned KCNQ2 block inactive.
For COCCCN(C(=S)Nc1cc(Cl)cc(Cl)c1)C(C)c1ccccn1 (configuration not stated) the results were KCNQ2 pot -8.5, KCNQ2 block -8.5*, KCNQ2 block conf inactive, KCNQ1 spec inactive and CHO parental ctr inactive.
Screening COc1ccc(C)cc1NC(=O)C(=O)NCc1ccncc1 returned KCNQ2 pot 1.2 and KCNQ2 block inactive.
For Cc1ncc([N+](=O)[O-])n1CC(=O)NC1CCCCC1 the results were KCNQ2 pot 0.96 and KCNQ2 block inactive.
Screening O=C(Nc1ccc(N2CCOCC2)cc1)Nc1ccc(Cl)c(Cl)c1 returned KCNQ2 pot -6.6, KCNQ2 block -6.6*, KCNQ2 block conf -28%*, KCNQ1 spec inactive, CHO parental ctr inactive and KCNQ2 patch conf inactive.
Screening Cc1ccc(Sc2c(C)nn(C(=O)c3cccc(S(=O)(=O)N4CCOCC4)c3)c2C)cc1 returned KCNQ2 pot -9, KCNQ2 block -9*, KCNQ2 block conf -33%*, KCNQ1 spec inactive, CHO parental ctr inactive and KCNQ2 patch conf inactive.
Screening O=C(NC(Cc1c[nH]c2ccccc12)C(=O)O)c1cccs1 (configuration not stated) returned KCNQ2 block inactive.
